SRC1 TRFRET art – counter-screen for PPARgamma SRC-1 recruitment agonists: TR-FRET artefact; 0.34% of 99,000 active; TR-FRET ratio at 8 µM; TR-FRET detection artefact counter-screen, emission ratio; hits give high values; in the data active means TR-FRET ratio above about 2300
PPARg SRC3 recr – agonists of human PPARgamma SRC-3 coactivator recruitment; biochemical PPARgamma/SRC-3 coactivator recruitment assay; AID 731; activation, % at 8 µM; 0.26% of 200,000 active; in the data active means activation above about 23%;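 further: 0% = DMSO and 100% = reference agonist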
Target sequence (P37231 whole entry, looked up): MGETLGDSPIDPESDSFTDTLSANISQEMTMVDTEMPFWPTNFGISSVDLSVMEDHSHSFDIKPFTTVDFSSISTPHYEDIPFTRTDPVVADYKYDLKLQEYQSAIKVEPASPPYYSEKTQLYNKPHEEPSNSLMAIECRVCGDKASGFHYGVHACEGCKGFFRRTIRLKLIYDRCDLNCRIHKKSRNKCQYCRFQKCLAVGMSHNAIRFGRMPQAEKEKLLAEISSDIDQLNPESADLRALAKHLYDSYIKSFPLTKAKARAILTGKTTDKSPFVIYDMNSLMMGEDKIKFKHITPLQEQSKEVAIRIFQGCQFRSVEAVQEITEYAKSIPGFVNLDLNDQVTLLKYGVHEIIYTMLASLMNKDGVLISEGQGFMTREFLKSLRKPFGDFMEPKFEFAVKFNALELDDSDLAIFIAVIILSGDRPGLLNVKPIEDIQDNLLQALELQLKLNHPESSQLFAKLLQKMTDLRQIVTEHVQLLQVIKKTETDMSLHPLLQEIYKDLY
PPARg SRC-2 ag – promotes SRC-2 coactivator recruitment by human PPARgamma; PPARgamma LBD-SRC-2 recruitment, biochemical; P37231; 0.34% of 200,000 active; activation, % at 8 µM; in the data active means activation above about 22%;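 further: 0% = vehicle and 100% = reference agonist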
SRC2 TRFRET art – counter-screen for PPARgamma SRC-2 recruitment agonists: TR-FRET artefact; 0.4% of 200,000 active; TR-FRET ratio at 8 µM; hits give high values
SRC3 TRFRET art – TR-FRET artefact, counter-screen to PPARgamma/SRC-3 agonist assay; PPARgamma/SRC-3 format; hits give high values; 0.39% of 99,000 active; TR-FRET ratio at 8 µM
PPARg SRC-1 ag – promotes SRC-1 coactivator recruitment by human PPARgamma; PPARgamma-SRC-1 coactivator recruitment biochemical assay; activation, % at 8 µM; P37231; 0.41% of 200,000 active; AID 631; in the data active means activation above about 19%;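 further: 0% = DMSO and 100% = reference agonist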
* hit, by the source's call; . = not tested or not shown. Most compounds without a hit are left out; they make up all but 0.9% or so of the library. Unless noted, no stated cut-off is given here; in the data, active means TR-FRET ratio above about 2000; inactive means the rest.

SMILES | SRC1 TRFRET art | PPARg SRC3 recr | PPARg SRC-2 ag | SRC2 TRFRET art | SRC3 TRFRET art | PPARg SRC-1 ag
CCOC(=O)c1ccc2c(c1)n(CC)c(C)[n+]2CC | 1873 | 6 | 10 | 1523 | 1660 | 7
Cc1ccc(S(=O)(=O)c2cn(Cc3ccc(F)cc3)c3cc4c(cc3c2=O)OCO4)cc1 | 2093 | 0 | -7 | 1947 | 2414* | -10
N#CC(C#N)=c1ccc2c(c1)NC1(CCCCC1)N=2 | . | 29* | 28* | 1919 | . | 39*
O=C(COc1cccc(Cl)c1)Nc1nc(-c2ccc(S(=O)(=O)N3CCOCC3)cc2)cs1 | . | 21 | 11 | 2278* | . | 11
S=C(c1cn(CCOc2ccccc2)c2ccccc12)N1CCCC1 | . | 7 | 1 | 1705 | . | -1
S=c1[nH]nc(-c2cccnc2)o1 | . | 12 | 13 | 1625 | . | 17
CCOC(=O)c1sc(=NC(=O)c2cc(OC)c(OC)c(OC)c2)n(C)c1C | . | 338* | -3 | 1659 | . | -1
CC(=O)Nc1ccc(C(=O)Nc2nc(-c3ccccn3)cs2)cc1 | 1947 | -1 | 2 | 1977* | 1655 | 7
COc1ccc(OC)c(/C=N\NC(=O)CC(=O)NCCc2ccccc2)c1 | 2318* | 4 | 10 | 1584 | 1704 | 7
CC(C)c1ccc(NC(=O)c2ccc(Br)o2)cc1 | . | -4 | 1 | 1577 | . | 2
CN(C)S(=O)(=O)c1cccc(NC(=O)COC(=O)c2cc(-c3cccc(Br)c3)nc3ccccc23)c1 | 2585* | 26* | 8 | 2575* | 3725* | 4
COc1ccc2[nH]c3ccccc3c2c1 | . | -5 | 8 | 1426 | . | -3
O=C(CNCCC1=CCCCC1)Nc1ccc(N2CCCCCC2)cc1 | . | 8 | 12 | 1514 | . | 7
S=C(c1cn(CCOc2cccc3ccccc23)c2ccccc12)N1CCCC1 | 3691* | 19 | 19 | 3070* | 3153* | 15
CCC(C)(C)NC(=O)c1ccc(Br)o1 | 1706 | -1 | -5 | 1580 | 1432 | 4
CCCCOc1ccc(NC2=NC3(CCCC3)N=C(N)N2)cc1 | . | 2 | 41* | 2220* | . | 7
COc1cccc2sc(N3CCN(c4nc5ccccc5s4)CC3)nc12 | . | 31* | 3 | 1528 | . | 12
Cc1ccccc1NC(=O)c1ccc(CN2CCC(Cc3ccccc3)CC2)cc1 | . | 9 | 2 | 1549 | . | 4
CC(=NC1CCCCC1)C1=C(O)c2ccccc2C1=O | . | 7 | -3 | 1479 | . | 2
O=C(O)c1cc(-c2ccco2)nc2ccc(Br)cc12 | 2318* | 16 | 22 | 2007* | 2104* | 18
Cc1cc2cc(CN3C(=O)c4ccccc4C3=O)ccc2n1C | 2104 | 0 | 6 | 1840 | 2708* | 2
CCOC(=O)CSc1nc2ccccc2c(=O)n1Cc1ccco1 | 1811 | 3 | 4 | 1578 | 1488 | -3
CCN(Cc1ccncc1)C(=O)c1cc(Br)cc(Br)c1O | 1538 | 4 | 1 | 1468 | 1391 | 4
COc1ccc(Br)cc1/C=C/C(=O)Nc1ccc(C)cc1 | 1754 | 1 | 7 | 1504 | 1673 | 3
Oc1ccc(C2Nc3cccc4cccc(c34)N2)c(O)c1 | . | 31* | 19 | 1494 | . | 30*
SMILES | SRC1 TRFRET art | PPARg SRC3 recr | PPARg SRC-2 ag | SRC2 TRFRET art | SRC3 TRFRET art | PPARg SRC-1 ag
Cc1cc2nc(-c3ccc(SCC(=O)N4CCc5ccccc54)nc3)[nH]c2cc1C | . | 8 | -1 | 2115* | . | 0
O=C(Cc1ccc(-n2cccc2)cc1)N1CCc2ccccc21 | . | -6 | 0 | 1360 | . | -3
c1csc(-c2cnc3ccccc3n2)c1 | 1778 | 2 | 3 | 1598 | 1571 | 6
N#Cc1cc2c(nc1SCc1ccccc1)CCC2 | . | 8 | 13 | 1654 | . | 85*
COc1ccc(N2C(=O)CC(N3CCC(O)(c4cccc(C(F)(F)F)c4)CC3)C2=O)cc1 (stereo unspecified) | . | 3 | 2 | 1620 | . | 3
Cc1ccc2c(C(=O)N3CCN(c4ccccc4)CC3)cc(-c3cccnc3)nc2c1C | 2369* | -1 | 2 | 1394 | 1604 | 13
COC(=O)c1cccc(NC(=O)/C=C/c2ccc([N+](=O)[O-])cc2)c1 | 1916 | 0 | -1 | 1720 | 2126* | 8
CN1/C(=C\C(=O)COC(=O)Cn2nnc(-c3ccccc3)n2)C(C)(C)c2ccccc21 | . | 5 | 9 | 2474* | . | 10
COc1ccccc1C(=O)N1c2ccccc2Sc2ccccc21 | 1706 | 3 | -1 | 1478 | 1597 | -2
N#Cc1ccccc1CSc1nc2ncc(Br)cc2[nH]1 | 1936 | 3 | 16 | 1754 | 1759 | 4
CC1=NN(C(=O)Cn2ccc([N+](=O)[O-])n2)C(O)(C(F)(F)F)C1 (stereo unspecified) | 1973 | 4 | 23* | 1853 | 1855 | 5
COc1ccc(Oc2ncc(CN3CCN(c4ccccc4)CC3)s2)cc1 | . | 1 | -2 | 1469 | . | -5
O=C(CNC(=O)C1CCCCC1)OCc1cc(=O)oc2ccc3ccccc3c12 | 2111 | -4 | 2 | 1428 | 1510 | 9
Cn1c(-c2ccco2)n[nH]c1=S | 2042 | 5 | 14 | 1882 | 1797 | 10
CN1/C(=C\C=N\O)C(C)(C)c2ccccc21 | 1991 | -1 | 1 | 1498 | 1499 | -3
FC(F)(F)c1cccc(NC(=S)NCc2ccc(Cl)cc2)c1 | 1768 | 6 | 3 | 1667 | 2072* | 6
CN1CCc2c(sc3c2C(=O)NC(c2cccs2)N3)C1 (stereo unspecified) | . | 0 | 9 | 1555 | . | 6
NS(=O)(=O)c1ccc(CCNC(=O)c2cc(-c3ccccc3)nc3ccccc23)cc1 | 1708 | 0 | -1 | 1481 | 1586 | -1
O=C(Nc1ccc2ccccc2c1)c1cn(-c2ccccc2)nc1-c1cccs1 | . | 14 | 9 | 2107* | . | 11
O=C(CSc1ccc2nnc(-c3ccccn3)n2n1)NCc1ccc2c(c1)OCO2 | . | -2 | 28* | 1984* | . | -5
O=C(c1cc(F)ccc1F)C1CCCN(C(=O)c2ccco2)C1 (stereo unspecified) | 1755 | 4 | 3 | 1731 | 1622 | 0
CCN(CC)C(=O)Cn1c(=O)n(-c2ccccc2)c(=O)c2c3c(sc21)CCC3 | . | 5 | 22* | 2144* | . | -2
Cc1cc(C)c(S(=O)(=O)Nc2ccc3[nH]c(=O)[nH]c3c2)c(C)c1 | 1785 | 7 | 5 | 1779 | 1529 | 22*
CN(C)C(=O)COC(=O)c1ccccc1Sc1ccccc1C#N | 1957 | 4 | 12 | 1720 | 1480 | 13
COc1ccc(/C=C2/C(=O)N(c3nc4ccccc4s3)N=C2CSc2ccc(Cl)cc2)cc1 | 2577* | 5 | 0 | 1737 | 2197* | 5

Compound activity from PubChem BioAssay.
